Source: PubChem BioAssay AID1159580 (chemical genetic matrix, 2015)
Among all 5,500 compounds or so, about 2,000 (36%) were called active. Inconclusive results (about 18%) are left out. Rule as the data show it: active = normalized growth mostly below about 0.91 (no sharp cut-off); inconclusive = no clear call, values can overlap the other calls; inactive = mostly above about 0.92. This is one part of the list.

Test: chemical genetic growth profiling, strain panel (AID 1159580);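 also: tested at 20 µM; growth read once vehicle control cultures reached saturation at 30 °C; 1 = growth at the plate median or of vehicle wells; lower values mean less growth of the strain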
Settings: growth OD

Measured: normalized growth

CC(=O)OC1CCC2(C)C(CC(OC(C)=O)C3(C)C4=CC(=O)OC(c5ccoc5)C4(C)CCC23)C1(C)C (stereo unspecified)
inactive: S. cerevisiae deletion strains, locus YAL013W, strain DEP1, active compounds read low 0.989 | S. cerevisiae deletion strains, locus YBR021W, strain FUR4, active compounds read low 1.02 | S. cerevisiae deletion strains, locus YBR229C, strain ROT2, active compounds read low 1 | S. cerevisiae deletion strains, locus YCL029C, strain bik1, active compounds read low 0.995 | S. cerevisiae deletion strains, locus YDL035C, strain GPR1, active compounds read low 0.972 | S. cerevisiae deletion strains, locus YDL074C, strain BRE1, active compounds read low 0.791 | S. cerevisiae deletion strains, locus YDL101C, strain DUN1, active compounds read low 0.995 | S. cerevisiae deletion strains, locus YDL134C, strain PPH21, active compounds read low 0.989 | S. cerevisiae deletion strains, locus YDL185W, strain tfp1, active compounds read low 0.963 | S. cerevisiae deletion strains, locus YDL192W, strain arf1, active compounds read low 0.998 | S. cerevisiae deletion strains, locus YDR101C, strain arx1, active compounds read low 1.01 | S. cerevisiae deletion strains, locus YDR150W, strain NUM1, active compounds read low 0.98 | S. cerevisiae deletion strains, locus YDR162C, strain NBP2, active compounds read low 1.01 | S. cerevisiae deletion strains, locus YDR318W, strain mcm21, active compounds read low 0.992 | S. cerevisiae deletion strains, locus YDR388W, active compounds read low 1 | S. cerevisiae deletion strains, locus YDR502C, strain sam2, active compounds read low 1.01 | S. cerevisiae deletion strains, locus YEL061C, strain CIN8, active compounds read low 1.01 | S. cerevisiae deletion strains, locus YER110C, active compounds read low 1 | S. cerevisiae deletion strains, locus YER155C, strain BEM2, active compounds read low 0.997 | S. cerevisiae deletion strains, locus YER167W, strain BCK2, active compounds read low 0.994 | S. cerevisiae deletion strains, locus YGL078C, strain dbp3, active compounds read low 0.993 | S. cerevisiae deletion strains, locus YGL086W, strain mad1, active compounds read low 0.969 | S. cerevisiae deletion strains, locus YGL248W, strain PDE1, active compounds read low 1.01 | S. cerevisiae deletion strains, locus YGR078C, strain PAC10, active compounds read low 0.948 | S. cerevisiae deletion strains, locus YGR135W, strain pre9, active compounds read low 1.04 | S. cerevisiae deletion strains, locus YGR229C, strain SMI1, active compounds read low 0.986 | S. cerevisiae deletion strains, locus YGR252W, strain gcn5, active compounds read low 0.961 | S. cerevisiae deletion strains, locus YHR030C, strain SLT2, active compounds read low 0.998 | S. cerevisiae deletion strains, locus YHR079C, strain IRE1 (second series), active compounds read low 0.972 | S. cerevisiae deletion strains, locus YHR094C, strain hxt1, active compounds read low 0.989 | S. cerevisiae deletion strains, locus YHR129C, strain ARP1, active compounds read low 1 | S. cerevisiae deletion strains, locus YHR200W, strain rpn10, active compounds read low 1 | S. cerevisiae deletion strains, locus YIL066C, strain RNR3, active compounds read low 0.973 | S. cerevisiae deletion strains, locus YIL073C, strain SPO22, active compounds read low 0.882 | S. cerevisiae deletion strains, locus YIL125W, strain kgd1, active compounds read low 1 | S. cerevisiae deletion strains, locus YIR030C, strain dcg1, active compounds read low 1 | S. cerevisiae deletion strains, locus YJL095W, strain BCK1, active compounds read low 1.01 | S. cerevisiae deletion strains, locus YJL134W, strain LCB3, active compounds read low 1 | S. cerevisiae deletion strains, locus YJL168C, strain set2, active compounds read low 1 | S. cerevisiae deletion strains, locus YJL187C, strain SWE1 (second series), active compounds read low 0.994 | S. cerevisiae deletion strains, locus YJR043C, strain POL32, active compounds read low 0.997 | S. cerevisiae deletion strains, locus YJR075W, strain HOC1, active compounds read low 1.01 | S. cerevisiae deletion strains, locus YKL009W, strain mrt4, active compounds read low 0.988 | S. cerevisiae deletion strains, locus YKL068W, active compounds read low 0.982 | S. cerevisiae deletion strains, locus YKL085W, strain MDH1 (second series), active compounds read low 0.994 | S. cerevisiae deletion strains, locus YKL085W, strain MDH1, active compounds read low 0.994 | S. cerevisiae deletion strains, locus YKL190W, strain CNB1, active compounds read low 0.977 | S. cerevisiae deletion strains, locus YKR001C, strain vps1, active compounds read low 0.974 | S. cerevisiae deletion strains, locus YLR039C, strain RIC1, active compounds read low 0.986 | S. cerevisiae deletion strains, locus YLR058C, strain SHM2, active compounds read low 0.989 | S. cerevisiae deletion strains, locus YLR102C, strain apc9, active compounds read low 0.995 | S. cerevisiae deletion strains, locus YLR262C, strain YPT6, active compounds read low 0.954 | S. cerevisiae deletion strains, locus YLR268W, strain sec22, active compounds read low 1.03 | S. cerevisiae deletion strains, locus YLR330W, strain CHS5, active compounds read low 0.995 | S. cerevisiae deletion strains, locus YLR342W, strain FKS1 (second series), active compounds read low 0.996 | S. cerevisiae deletion strains, locus YLR371W, strain rom2, active compounds read low 0.983 | S. cerevisiae deletion strains, locus YLR418C, strain cdc73, active compounds read low 1.01 | S. cerevisiae deletion strains, locus YML016C, strain PPZ1, active compounds read low 1 | S. cerevisiae deletion strains, locus YML032C, strain rad52, active compounds read low 0.986 | S. cerevisiae deletion strains, locus YML124C, strain tub3, active compounds read low 1 | S. cerevisiae deletion strains, locus YMR078C, strain ctf18, active compounds read low 1 | S. cerevisiae deletion strains, locus YMR223W, strain ubp8, active compounds read low 0.99 | S. cerevisiae deletion strains, locus YMR263W, strain SAP30, active compounds read low 0.982 | S. cerevisiae deletion strains, locus YMR307W, strain GAS1, active compounds read low 0.924 | S. cerevisiae deletion strains, locus YNL067W, strain RPL9B, active compounds read low 0.99 | S. cerevisiae deletion strains, locus YNL128W, strain TEP1, active compounds read low 1 | S. cerevisiae deletion strains, locus YNL153C, strain GIM3, active compounds read low 0.989 | S. cerevisiae deletion strains, locus YNL233W, strain BNI4, active compounds read low 1 | S. cerevisiae deletion strains, locus YNL250W, strain rad50, active compounds read low 0.985 | S. cerevisiae deletion strains, locus YNL271C, strain bni1, active compounds read low 1 | S. cerevisiae deletion strains, locus YNL298W, strain CLA4, active compounds read low 1.01 | S. cerevisiae deletion strains, locus YNL307C, strain MCK1, active compounds read low 0.995 | S. cerevisiae deletion strains, locus YNL322C, strain KRE1, active compounds read low 0.992 | S. cerevisiae deletion strains, locus YNR052C, strain pop2, active compounds read low 0.999 | S. cerevisiae deletion strains, locus YOL006C, strain TOP1, active compounds read low 0.937 | S. cerevisiae deletion strains, locus YOL012C, strain htz1 1.25 | S. cerevisiae deletion strains, locus YOL147C, strain pex11, active compounds read low 0.995 | S. cerevisiae deletion strains, locus YOR061W, strain CKA2, active compounds read low 0.996 | S. cerevisiae deletion strains, locus YOR069W, strain VPS5, active compounds read low 0.998 | S. cerevisiae deletion strains, locus YOR136W, strain idh2, active compounds read low 1 | S. cerevisiae deletion strains, locus YOR144C, strain elg1, active compounds read low 0.994 | S. cerevisiae deletion strains, locus YOR184W, strain ser1, active compounds read low 0.976 | S. cerevisiae deletion strains, locus YOR316C, strain cot1, active compounds read low 1 | S. cerevisiae deletion strains, locus YPL055C, strain LGE1, active compounds read low 0.908 | S. cerevisiae deletion strains, locus YPL241C, strain CIN2, active compounds read low 0.987 | S. cerevisiae deletion strains, locus YPR119W, strain clb2, active compounds read low 1 | S. cerevisiae deletion strains, locus YPR141C, strain kar3, active compounds read low 0.998 | S. cerevisiae deletion strains, locus YPR163C, strain tif3, active compounds read low 0.999 | S. cerevisiae deletion strains, locus YPR167C, strain met16, active compounds read low 1 | S. cerevisiae deletion strains, strain wtn01, active compounds read low 0.999 | S. cerevisiae strains, strain wild type, active compounds read low 0.996
